From PubChem BioAssay AID493011 (Sanford-Burnham Center for Chemical Genomics, 2011)
Where “and” joins values, the source holds several entries; their conditions need not be identical. Identical values can stand only once. Screen size: about 330,000 compounds; about 1,400 (0.42%) were called active.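 The calls were made as follows: active = at least 40% inhibition at 20 µM here, with at most 30% in a related deaminase screen; inactive = the rest.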 Many of the other results were omitted from the sample, so actives are more common in it than they were.

Biological target: DNA dC->dU-editing enzyme APOBEC-3A (Homo sapiens) (UniProt P31941)
Test: blockers of A3A cytidine deamination on DNA – biochemical, FAM/TAMRA oligo cleavage fluorescence, selectivity assay for APOBEC3G inhibitor project, primary screen (AID 493011);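 also: plate controls were A3A with DMSO for no effect and wells lacking A3A enzyme for full effect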
Details: recombinant A3A, FAM/TAMRA ssDNA deamination fluorescence; at 20 µM; active compounds read high

Chain of DNA dC->dU-editing enzyme APOBEC-3A (Homo sapiens) (P31941 whole entry, looked up): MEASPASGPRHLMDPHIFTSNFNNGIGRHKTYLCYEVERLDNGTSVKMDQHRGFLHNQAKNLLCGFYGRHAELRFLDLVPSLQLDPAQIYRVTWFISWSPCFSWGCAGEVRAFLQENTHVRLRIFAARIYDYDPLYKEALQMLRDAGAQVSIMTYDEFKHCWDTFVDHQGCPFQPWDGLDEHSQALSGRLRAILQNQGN

SMILES	inhibition
S=C(Nc1cccnc1)Nc1ccccn1	63.4% (active)
CCCc1cc(=O)[nH]c(SCc2ccc(C#N)cc2)n1	-3.79% (inactive)
CC(C)(C)C(=O)CSc1ccc(S(=O)(=O)N2CCCC2)cn1	-1.15% (inactive)
O=C(COc1ccccc1)Nc1ccc(N2CCN(C(=O)c3cccs3)CC2)cc1	3.22% (inactive)
C/C(Cn1nnc2ccccc21)=N\OC(=O)c1cc(F)c(F)cc1Cl	-2.44% (inactive)
COc1cc(C(CCN2CCN(c3ccccc3)CC2)c2c(OC)cc(OC)c3ccc(=O)oc23)cc(OC)c1OC (stereo not drawn)	-5.74% (inactive)
c1ccc(C(c2ccccc2)N2CCN(Cc3nnnn3C3CCCCC3)CC2)cc1	-5.77% (inactive)
CCn1c(CNC(=O)c2ccco2)nnc1SCC(=O)Nc1cccc(F)c1	0.913% (inactive)
Cc1cc(C)cc(Oc2c(C(F)(F)F)oc3cc(OCC(=O)O)ccc3c2=O)c1	9.37% (inactive)
CCOc1ccc(C2C3=C(CCCC3=O)N(CC(=O)O)C3=C2C(=O)CCC3)cc1	5.98% (inactive)
CC(C)CNC(=O)CC(c1ccccc1)c1c(O)ccc2ccccc12 (stereo not drawn)	-1.51% (inactive)
COc1ccc(CNc2nnnn2C)cc1	63.5% (active)
CCCC(=O)Nc1cccc(NC(=S)NC(=O)C(C)Oc2ccc(Cl)cc2Cl)c1 (stereo not drawn)	1.55% (inactive)
COc1ccc(/C=C/C(=O)OCC(=O)NCc2cccs2)cc1OC	2.47% (inactive)
CCOC(=O)c1ccc(NC(=O)Cn2cnc3cc(C)c(C)cc32)cc1	3.16% (inactive)
C[N+]1(CC(O)COc2ccccc2)CCN(C(=O)c2ccc([N+](=O)[O-])cc2)CC1 (stereo not drawn)	67.8% (active)
Cc1cc2c(cc1C)[n+](C)cn2CC(O)COCC1CC=CCC1 (stereo not drawn)	46.1% (active)
O=C(N/N=C/C=C/c1ccccc1)C1CC1(c1ccccc1)c1ccccc1 (stereo not drawn)	1.87% (inactive)
COC(=O)C1=C(C)N(C)C(=S)NC1c1ccccc1 (stereo not drawn)	-2.13% (inactive)
Cc1ccc(NC(=O)CSCC(=O)Nc2sccc2C#N)cc1	-0.813% (inactive)
O=C(CN1CCOC1=O)N1CCCC(Nc2ccc(F)c(F)c2)C1 (stereo not drawn)	-3.28% (inactive)
CCCCn1c(N)c(N(CC(C)C)C(=O)C2CSC3(C)CCC(=O)N23)c(=O)[nH]c1=O (stereo not drawn)	7.64% (inactive)

SMILES	inhibition
O=C(CNC1CCCCC1)NCC1(c2ccccc2)CCCC1	56.4% (active)
CCOc1cc(C)c(S(=O)(=O)NCc2ccccn2)cc1C	-6.13% (inactive)
CC(C)(C)NC(=O)c1ccc(Cn2cc(C(F)(F)F)ccc2=O)cc1	-2.36% (inactive)
CCN1C(=NCC(C)C)N[C@@H](CCc2ccccc2)[C@H](C(=O)NCC(C)C)[C@H]1C	53.8% (active)
COc1ccccc1CN1CCN(C(c2ccccc2)c2ccccc2)CC1	-1.76% (inactive)
O=C(NCCCn1ccnc1)c1cc(Br)c(Br)s1	-1.2% (inactive)
C=CC1=C(C(=O)O)N2C(=O)[C@@H](NC(=O)/C(=N/OCC(=O)O)c3csc(N)n3)[C@H]2SC1	57.5% (active)
CC(=O)Nc1ccc(Nc2cc(C)nc(Nc3ccc(NC(C)=O)cc3)n2)cc1	52.3% (active)
COc1cccc([C@H](O)Cn2cc(-c3ccc(CON=C(C)C)cc3)nn2)c1	2.45% (inactive)
CCCCNC(=O)CCn1nc(-c2ccc(Cl)cc2)ccc1=O	-0.453% (inactive)
Cc1sc(NC(=S)NC(=O)c2cccs2)nc1-c1ccc(CC(C)C)cc1	2.88% (inactive)
CCN(CC(=O)N1CCCC1)S(=O)(=O)c1ccc(F)cc1	-1.08% (inactive)
COC(=O)C[n+]1cccc2ccccc21	67.3% (active)
COc1ccc(CCNC(=O)c2cc3sccc3n2C)cc1OC	5.91% (inactive)
COc1ccc(NC(=O)CN(C)C(=O)/C=C/c2cn(Cc3ccccc3)nc2-c2cccnc2)cc1	43.8% (active)
CCN(CC)CCCNC(=O)CCn1nc(-c2ccc(Cl)cc2)ccc1=O	98.8% (active)
Cc1ccc(CSc2nsc(C)c2C#N)cc1	-2.03% (inactive)
COc1cccc(NC(=O)CN(C)C(=O)/C=C/c2cn(-c3ccccc3)nc2-c2cccs2)c1	-4.72% (inactive)
CCOC(=O)c1ccc(NC(=O)CNC(=O)c2ccco2)cc1	-2.59% (inactive)
CCCn1nnnc1NCc1ccc(OC)cc1	-5.24% (inactive)
COc1ccc(S(=O)(=O)N2CCCC(C(=O)Nc3ccc(NC(=O)c4ccccn4)cc3)C2)cc1 (stereo not drawn)	0.311% (inactive)
CCN(CC)CCNCC(=O)Nc1ccc(Oc2ccccc2)cc1	-4.52% (inactive)

SMILES	inhibition
O=C(NC1(C(F)(F)F)NC(=O)N(Cc2cccnc2)C1=O)c1ccccc1Cl (stereo not drawn)	0.863% (inactive)
CC(=O)NCc1ccc(-c2csc(NC(=O)CCCc3nc4ccccc4c(=O)[nH]3)n2)cc1	4.49% (inactive)
CC1(C)CC(N2CCN(C(c3ccccc3)c3ccccc3)CC2)=CC(=[N+]2CCCCC2)C1	57.4% (active)
CCN(C(=O)COc1cccnc1[N+](=O)[O-])C1CCS(=O)(=O)C1 (stereo not drawn)	0.474% (inactive)
CCOc1ccc(Nc2nc(Cc3nnc(SCC(=O)NC4CCCC4)n3C)cs2)cc1	-3.45% (inactive)
Cc1ccc(NC(=O)COc2coc(CN3CCc4ccccc4C3)cc2=O)cc1Cl	-2.19% (inactive)
Cc1ccccc1NC(=O)CN1C(=O)N/C(=C\c2cccn2-c2cccc(C(=O)O)c2)C1=O	93.1% (inactive)
CCOc1ccc(C)cc1S(=O)(=O)NC1CCCCCC1	0.216% (inactive)
O=C(Nc1ccc(Cl)cc1)Nc1ccc(Oc2cccnc2)nc1	-3.23% (inactive)
CS(=O)(=O)c1ccc2c(c1)SC1=NC(=O)/C(=C/c3ccco3)C(=N)N12	41.6% (active)
CCN(C(=O)COc1ccc(C(=O)c2ccccc2)cc1)c1ccccc1	-0.203% (inactive)
CCCCNC(=O)CSc1nc2ccc(NC(=O)CSc3nnc(COc4ccccc4C)n3C)cc2s1	-2.55% (inactive)
Cc1ccccc1C1=N/C(=C/c2cccnc2)C(=O)O1	-1.12% (inactive)
CC1CCN(S(=O)(=O)c2ccc(S(=O)(=O)NCc3ccco3)cc2)CC1	-4.88% (inactive)
Cc1cn(C2OC[C@@H](O)[C@@H]2CO)c(=O)[nH]c1=O (stereo partly drawn)	-1.23% (inactive)
CCCCN(C(=O)c1ccc2ccccc2c1)c1c(N)n(CCCC)c(=O)[nH]c1=O	-4.05% (inactive)
COc1ccc(CCNC(=O)COC(=O)/C=C/c2cccs2)cc1OC	48.9% (active)
Cc1ccc(/C=C/C(=O)OCC(=O)NCc2ccc(Cl)cc2)o1	1.93% (inactive)
CO/N=C(\C(=O)N[C@@H]1C(=O)N2C(C(=O)O)=C(COC(C)=O)CS[C@H]12)c1csc(N)n1 (stereo in doubt)	2.73% (inactive) and 21.9% (inactive) and -0.539% (inactive)
CN1CCN(c2ccc(S(=O)(=O)N3CCOCC3)cc2NC(=O)CCc2ccccc2)CC1	3.6% (inactive)
Cc1ccc(-c2nc(C#N)c(NCCCn3ccnc3)o2)cc1	0.374% (inactive)
Cc1cnc(C(=O)OCC(=O)NCCCc2ccccc2)cn1	-5.14% (inactive)

SMILES	inhibition
COc1ccc(C2C3=C(OC(C)=O)c4ccccc4C3=Nc3c2c(=O)n(C)c(=O)n3C)cc1 (stereo not drawn)	-1.29% (inactive)
Cc1nnsc1S(=O)(=O)Cc1ccccc1Cl	-0.082% (inactive)
CC(C)(CSc1nncn1/N=C/c1ccco1)NS(=O)(=O)c1ccc(Cl)cc1	5.18% (inactive)
CC(O)C(NS(=O)(=O)c1ccc(Cl)cc1)C(=O)OCc1cc([N+](=O)[O-])cc2c1OCOC2 (stereo not drawn)	-3.62% (inactive)
COCCN1C(=O)N[C@@H](CCc2ccccc2)[C@H](C(C)=O)[C@H]1C	0.644% (inactive)
N#Cc1ncc(C(F)(F)F)cc1Oc1cccnc1	60.4% (active)
CS(=O)(=O)NCc1ccc(C(=O)NCc2ccccc2)cc1	-3.29% (inactive)
CCc1ccc(S(=O)(=O)Nc2cc3c(cc2N2CCCCC2)n(C)c(=O)c(=O)n3C)cc1	-6.54% (inactive)
Cc1nn2c(c1-c1ccccc1)N=C(c1ccco1)CC2c1ccccc1 (stereo not drawn)	0.496% (inactive)
O=C(Nc1ccc(N2CCOCC2)c(Cl)c1)c1ccc(S(=O)(=O)N2CCOCC2)cc1	2.6% (inactive)
COc1ccccc1-c1noc(CSc2nc(C)cc(=O)[nH]2)n1	53.2% (active)
Cc1noc(C)c1S(=O)(=O)N(C)C[C@H]1Oc2ccc(NC(=O)C3CC3)cc2C(=O)N([C@H](C)CO)C[C@@H]1C	-2.35% (inactive)
Cc1cccc(C(=O)NCC(=O)OCC(=O)N(C)CC(=O)Nc2ccccc2Cl)c1	-1.62% (inactive)
O=C1N/C(=C/c2cccn2-c2ccccc2)C(=O)N1c1cccc(Cl)c1	0.178% (inactive)
CC(C)Cn1c(N2CCN(C(=O)/C=C/c3ccccc3)CC2)nc2ccccc21	-1.07% (inactive)
CC(=O)N/C(=N/c1nc(C)cc(C)n1)Nc1ccc(F)cc1F	-1.6% (inactive)
COc1ccc(Br)cc1CN(C)C(=O)C1CC(=O)N(C2CCCC2)C1 (stereo not drawn)	43.5% (active)
CN1C(C(=O)NCC2CC2)CC2Cn3c(nc4ccccc43)C21 (stereo not drawn)	-2.77% (inactive)
Cc1ccc(COC(=O)CN2C(=O)NC3(CCCC3)C2=O)cc1	2.64% (inactive)
CC1(C)Oc2ccc3ccc(=O)oc3c2/C(=N/O)C1=O	-5.21% (inactive)
CC1(C)Oc2ccc3ccc(=O)oc3c2/C(=C/NCCO)C1=O	55.6% (active)
C/C(=C\c1ccco1)CN1CCC(N2CCC(C(=O)N3CCOCC3)CC2)CC1	-1.12% (inactive)
